Here are results for 26 compounds from PubChem BioAssay (NCI).

Experiment in all cases: NCI-60 one-dose screen, 48 h (100 = growth as untreated, 0 = no growth, -100 = all killed)
Common to all, as to conditions: 10 µM unless noted

For assay [1], the system named is HCT-15 colon.
In assay [2] the test system is HT29 colon.
Assay [3] relates to SNB-75 CNS.
Assay [4] has as its system SNB-19 CNS.
The test system of assay [5] is U251 CNS.
For assay [6], the system named is PC-3 prostate.
In assay [7] the test system is SK-MEL-5 melanoma.
For assay [8], the system named is UACC-62 melanoma.
Assay [9] has as its system LOX IMVI melanoma.
In assay [10] the test system is SK-MEL-28 melanoma.

The structures appear in SMILES notation. About 83,000 compounds went through this panel and 20% of them were active in at least one assay; those are over-represented in the sample as a whole.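 For each line, cells grew in 96-well plates with the test compound present at a single concentration for 48 hours.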 Unmarked numbers belong to inactive results. Active and inactive are the calls of the source. The calls were made as follows: active = growth percent below 10; inactive = the rest.

In the case of `Nc1nc([Se])c2ncn(C3OC(CO)C(O)C3O)c2n1` (stereo not given), the growth is 85.6% in assay [1]; 55.2% in assay [2]; 96.7% in [3]; 98% in [4]; 94.6% in [5]; 93.4% in assay [6]. For the same compound, the growth in assay [7] was 92.2%; in assay [8], 68.5%; in [9], 10.1%; in [10], 98.9%.

With `CC1(C)[C@H](O)[C@H](F)C[C@@]2(C)Oc3ccc(C(=O)Nc4ccc5c(c4)NC(=O)C54CCN(CCCCC#N)CC4)cc3C[C@H]12`, the growth in assay [1] is 45.7%; in assay [2] it was 16%; in [3] it was 46.8%; in assay [4] it was 32.2%; in [5], 10.6%; in assay [6], 24.4%. In addition, the growth in assay [7] is -60.7% (active); in [8], -24.4% (active); in assay [9] it was 7.04% (active); in assay [10], 4.12% (active).

Turning to `CN1C(=O)N[C@H]2[C@@H]3NC(=O)c4ccc(Br)n4[C@@H]3C[C@]21O`, the growth is 3.29% (active) in assay [1]; -15.6% (active) in assay [2]; -70.3% (active) in [3]; -15.6% (active) in assay [4]; -13.8% (active) in assay [5]; -11.7% (active) in [6]. The growth in [7] is -76.7% (active); in assay [8], -54.2% (active); in assay [9] it was -42% (active); in assay [10] it was -34.9% (active).

As for `CC(=O)O[C@@H]1CC[C@]2(C)[C@H]3CC[C@]4(C)C(=O)CC[C@H]4[C@@H]3C[C@@H]3SC(N)=N[C@@]32C1`, the growth in assay [1] is 35.2%; in assay [2], 10.2%; in assay [3] it was 73.2%; in assay [4], 54.7%; in assay [5], 37%; in assay [6], 71%. Also, the growth in assay [7] was 32.5%; in assay [8] it was 38.2%; in assay [9], 66.3%; in [10] it was 72.2%.

For `CCCC(C)C1(CC)C(=O)NC(=O)N(C)C1=O` (stereo not given), the growth in assay [1] is 107%; in assay [2] it was 94.6%; in [3] it was 98.8%; in assay [4], 104%; in [5], 92.1%; in assay [6], 85.8%. For the same compound, the growth in [7] is 89.1%; in [8], 90.8%; in [9] it was 98.6%; in assay [10] it was 116%.

For the compound `COc1ccc(/C=C\c2cc(OC)c(OC)c(OC)c2)cc1NC(=O)/C=C/c1ccc(OC)c(OC)c1`, the growth in assay [1] was 29.7%; in assay [2], 15.7%; in assay [3], 16%; in assay [4], 36.6%; in [5], 35.4%; in assay [6] it was 31.7%. Further, the growth in assay [7] is 5.07% (active); in assay [8] it was 36.6%; in [9] it was 30.8%; in assay [10], 51.8%.

As to `[Cl][Hg][n]1c(-c2ccco2)nc2ccccc21`, the growth was 92% in assay [1]; 104% in assay [2]; 91.7% in assay [3]; 93.1% in [4]; 91.5% in assay [5]; 98.5% in assay [6]. In addition, the growth in assay [7] was 97%; in assay [8], 95.8%; in assay [9], 15.4%; in [10], 108%.

`Cc1ccc(Nc2nc3c(s2)C2=CC[C@@H]4[C@H](CC[C@]5(C)C(=O)CC[C@@H]45)[C@@]2(C)CC3)cc1`: the growth was 17% in assay [1]; 15% in assay [2]; 28.7% in assay [3]; 55.4% in [4]; 33.4% in assay [5]; 33% in assay [6]. Besides, the growth is 56.6% in assay [7], 68.3% in [8], 21.3% in assay [9] and 37.6% in assay [10].

Consider `CC1CCCC(C[N+](C)(C)C)C1=O` (stereo not given), for which the growth in assay [1] was 108%; in [2], 105%; in assay [3], 95.2%; in [4], 96.6%; in [5], 105%; in assay [6], 93.6%. Besides, the growth in assay [7] was 99.5%; in [8], 90%; in assay [9], 50.2%; in assay [10] it was 108%.

`CC12CC=CCC1CCC1C2CCC2(C)C(c3ccc(=O)oc3)CCC12O` (stereo not given): the growth is -66.3% (active) in [1]; -44.7% (active) in [2]; -61.7% (active) in [3]; -98.3% (active) in assay [4]; -73.3% (active) in [5]; -6.92% (active) in [6]. Besides, the growth was -47.5% (active) in assay [7], -72.9% (active) in assay [8], -78% (active) in [9] and -33.8% (active) in [10].

Consider `Cc1cc(N(CCCl)CCCl)ccc1C=Nc1ccc(-c2csc(Cc3ccccc3)n2)cc1`, for which the growth in assay [1] is 76.1%; in assay [2], 88.3%; in assay [3], 50.3%; in assay [4], 81.1%; in assay [5] it was 62.7%; in assay [6], 53%. Further, the growth in assay [7] was 84.1%; in [8], 48.6%; in [9] it was 63.2%; in [10] it was 90.5%.

Regarding `CC(=O)O[C@H](C[C@H](C(C)C)N(C)C(=O)[C@@H](NC(=O)[C@H]1CCCCN1C)C(C)C)c1nc(C(=O)NC2CCC(C(=O)O)CC2)cs1` (stereo not given in full), the growth in assay [1] is 70.6%; in assay [2], 17.7%; in [3] it was -1.9% (active); in assay [4], 40.9%; in assay [5], 33.2%; in assay [6], 48.5%. In addition, the growth in assay [7] is 49.8%; in assay [8], 28%; in assay [9], 35.5%; in [10], 71.4%.

Turning to `COC(=O)[C@@H](C)C[C@H](Cc1ccccc1)NC(=O)c1csc([C@@H](C[C@H](C(C)C)N(C)C(=O)[C@@H](NC(=O)[C@H]2CCCCN2C)C2CCCCC2)OC(C)=O)n1`, the growth is 10.8% in assay [1]; -0.416% (active) in assay [2]; 5.81% (active) in assay [3]; 64.5% in [4]; -19.4% (active) in assay [5]; 5.7% (active) in assay [6]. Also, the growth in assay [7] is -56.2% (active); in [8], 36.3%; in assay [9], 12.5%; in assay [10], 38%.

`COC(=O)[C@@]1(C)CC[C@]2(C)CC[C@]3(C)C4=CC=C5C(=CC(=O)C(O)=C5C)[C@]4(C)CC[C@@]3(C)[C@@H]2C1`: the growth in [1] is -83.7% (active); in assay [2], -74.1% (active); in assay [3], -78.9% (active); in [4], -94.2% (active); in assay [5] it was -97.4% (active); in assay [6] it was -88.5% (active). For the same compound, the growth in [7] is -97.1% (active); in assay [8] it was -92.7% (active); in [9], -90.5% (active); in assay [10] it was -92.9% (active).

Consider `CC1=C([Te]c2ccc(O)cc2)C(=O)c2ccccc2C1=O`, for which the growth was 13.6% in assay [1]; 1.03% (active) in assay [2]; -3.63% (active) in [3]; 12.3% in assay [4]; 10% in assay [5]; 5.85% (active) in assay [6]. Moreover, the growth was -94.6% (active) in assay [7], 5.4% (active) in [8], 5.05% (active) in assay [9] and -12.4% (active) in assay [10].

In the case of `COc1ccc(/C=C\c2cc(OC)c(OC)c(OC)c2)cc1NC(=O)/C=C/c1cc(OC)c(OC)c(OC)c1`, the growth in [1] was 46.5%; in assay [2], 34.2%; in assay [3], 30.6%; in assay [4], 61.8%; in assay [5], 57%; in assay [6], 36%. Also, the growth is 1.74% (active) in assay [7], 31.4% in assay [8], 46.3% in [9] and 44% in [10].

With `CCCCNC(c1ccc(Cl)cc1)C(O)c1ccc(Cl)cc1` (stereo not given), the growth was 32.7% in [1]; 4.8% (active) in assay [2]; 61.9% in assay [3]; 54.6% in assay [4]; 6.63% (active) in [5]; 42.2% in assay [6]. Besides, the growth in [7] is 32.7%; in [8], 19.2%; in assay [9], -75.6% (active); in assay [10] it was 45.6%.

As to `COc1ccc(N(CC(=O)NCCC[Te]c2ccccc2)C(=O)CCSC2=C(C)C(=O)c3ccccc3C2=O)cc1`, the growth in assay [1] is -15.7% (active); in assay [2], 1.86% (active); in assay [3], 13.2%; in assay [4], -12.4% (active); in assay [5], -42.7% (active); in [6], 0.627% (active). The growth is -96.7% (active) in assay [7], -25.4% (active) in [8], -50.1% (active) in assay [9] and -18.1% (active) in assay [10].

In the case of `CCC(CC)CC1(C)CC2(C)CCOC2OO1` (stereo not given), the growth was 104% in [1]; 100% in assay [2]; 98.8% in assay [3]; 103% in [4]; 102% in assay [5]; 99.8% in assay [6]. In addition, the growth is 98.5% in assay [7], 95.4% in [8], 102% in assay [9] and 109% in [10].

As for `Clc1cc(N2CC2)nc(N2CC2)n1`, the growth in [1] was 72.5%; in assay [2] it was 79.8%; in assay [3] it was 70.6%; in assay [4], 65.9%; in [5] it was 67.9%; in assay [6], 65.2%. In addition, the growth is 73.9% in assay [7], 54.4% in [8], 51.7% in [9] and 92.1% in assay [10].

With `CCCCCCCCOC(=O)CCN1CC1`, the growth in assay [1] is 101%; in assay [2], 111%; in assay [3], 110%; in [4] it was 112%; in assay [5], 95.6%; in [6], 104%. In addition, the growth in assay [7] was 105%; in [8] it was 109%; in assay [9], 96.9%; in [10], 113%.

On to `COc1ccc(/C=C\c2cc(OC)c(OC)c(OC)c2)c(NS(=O)(=O)c2ccc(Cl)cc2)c1O`, for which the growth was 13.4% in assay [1]; 17.1% in assay [2]; 18.9% in [3]; 53.4% in assay [4]; 12.3% in assay [5]; 26.1% in assay [6]. The growth in assay [7] was -1.82% (active); in [8], 40.9%; in [9] it was 10.7%; in assay [10] it was 60.3%.

As for `CC1(C)C(C(=O)c2cn(CCCCF)c3ccccc23)C1(C)C`, the growth in [1] is 91.9%; in assay [2] it was 48.8%; in assay [3], 96%; in [4], 104%; in [5], 86%; in assay [6], 85%. The growth in assay [7] was 92.1%; in assay [8] it was 88.4%; in [9] it was 92.9%; in assay [10], 116%.

For `CN[C@]1(c2ccccc2Cl)CCCC[C@H]1NCCCN1CCN(C)CC1`, the growth in [1] is 99%; in [2], 96%; in assay [3] it was 82%; in [4], 102%; in assay [5], 103%; in assay [6], 91.5%. Moreover, the growth in assay [7] was 97.7%; in assay [8], 104%; in assay [9], 96.4%; in assay [10], 112%.

Take `COc1ccc(C2=CC(c3ccc(OC)c(OC)c3)c3c(c4ccccc4oc3=O)O2)cc1OC` (stereo not given): the growth in assay [1] is 13.6%; in [2], 3.84% (active); in assay [3], -4.06% (active); in assay [4] it was 17.9%; in assay [5], 24.2%; in [6], -18.3% (active). In addition, the growth in assay [7] is 17.1%; in assay [8], 36.8%; in assay [9], 36%; in assay [10], 50.9%.

`CCCCN1CCCC[C@@H]1C(=O)N[C@H](C(=O)N(C)[C@H](CCc1nc(C(=O)N[C@@H](Cc2ccccc2)C[C@H](C)C(=O)OC)cs1)C(C)C)[C@@H](C)CC`: the growth in [1] is 41.4%; in assay [2], 35.2%; in assay [3], 70.3%; in assay [4], 62.5%; in assay [5], 58.3%; in [6] it was 40.8%. Besides, the growth in assay [7] is 34.8%; in [8], 47%; in assay [9] it was 78.2%; in assay [10], 81.1%.
